Data as given in the supplement of paper PMC11732987, “Enantioselective OTUD7B fragment discovery through chemoproteomics screening and high-throughput optimisation” (Communications Chemistry, 2025).

Legend:
Assay in all cases: log2 ratio of Biotin-Ahx-Ub-VS probe labelling (fragment/DMSO); higher = less target engagement (more negative = stronger competition), active = hit call of the paper (q ≤ 0.05, log2 ratio ≤ -1)
Settings in all cases: compound concentration: 200 uM; treatment time: 3 h
OTUD6B = target: T1, OTUD6B (UniProt Q8N6M0)
T1 sequence (whole entry): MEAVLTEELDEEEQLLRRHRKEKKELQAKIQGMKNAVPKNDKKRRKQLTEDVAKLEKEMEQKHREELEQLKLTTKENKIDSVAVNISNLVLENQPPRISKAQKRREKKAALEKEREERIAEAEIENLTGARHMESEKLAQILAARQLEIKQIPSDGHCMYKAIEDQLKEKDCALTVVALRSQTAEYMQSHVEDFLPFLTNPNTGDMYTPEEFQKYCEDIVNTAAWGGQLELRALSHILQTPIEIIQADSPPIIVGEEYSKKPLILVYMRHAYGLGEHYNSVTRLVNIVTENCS
Summary of the method: (§1)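 The table lists average log2 ratios of fragment over vehicle, from an unpaired t-test on global-median-normalised Spectronaut label-free quantities. Proteins with ≥2 unique peptides were used. Samples were HEK293T lysate (495 µg) treated in triplicate with fragment at 200 µM or vehicle for 3 h, then with Biotin-Ahx-Ub-VS (0.5 µM final) for 1 h, with labelled DUBs NeutrAvidin-enriched and run by diaPASEF LC-MS/MS.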

OTUD7B = target: T2, OTUD7B (UniProt Q6GQQ9)
T2 sequence (whole entry): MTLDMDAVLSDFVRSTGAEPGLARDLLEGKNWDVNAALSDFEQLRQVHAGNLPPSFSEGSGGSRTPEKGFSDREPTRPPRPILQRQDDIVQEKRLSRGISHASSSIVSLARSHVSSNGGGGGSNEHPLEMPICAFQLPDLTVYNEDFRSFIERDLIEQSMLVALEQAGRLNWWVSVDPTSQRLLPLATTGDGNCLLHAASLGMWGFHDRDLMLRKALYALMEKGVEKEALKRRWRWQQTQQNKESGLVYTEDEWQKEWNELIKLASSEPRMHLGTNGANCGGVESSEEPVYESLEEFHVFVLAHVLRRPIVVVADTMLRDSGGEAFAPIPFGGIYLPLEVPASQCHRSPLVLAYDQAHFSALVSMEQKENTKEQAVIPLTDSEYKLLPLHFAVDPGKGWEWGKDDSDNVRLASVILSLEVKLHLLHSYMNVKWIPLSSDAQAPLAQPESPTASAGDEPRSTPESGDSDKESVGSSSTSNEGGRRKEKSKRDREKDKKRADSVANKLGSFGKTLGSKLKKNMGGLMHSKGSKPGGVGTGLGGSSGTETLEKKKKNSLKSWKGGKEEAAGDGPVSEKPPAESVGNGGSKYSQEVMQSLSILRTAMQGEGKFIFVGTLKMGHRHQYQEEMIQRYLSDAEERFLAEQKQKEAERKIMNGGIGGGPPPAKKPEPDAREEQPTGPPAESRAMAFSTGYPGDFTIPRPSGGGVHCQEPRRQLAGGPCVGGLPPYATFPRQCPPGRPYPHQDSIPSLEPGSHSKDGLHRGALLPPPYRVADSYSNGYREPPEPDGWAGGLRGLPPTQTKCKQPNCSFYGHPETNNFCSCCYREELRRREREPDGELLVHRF
Summary of the method: as §1

PRPF8 = PRPF8 (UniProt Q6P2Q9)
Summary of the method: as §1

PSMD7 = target: T3, PSMD7 (UniProt P51665)
T3 sequence (whole entry): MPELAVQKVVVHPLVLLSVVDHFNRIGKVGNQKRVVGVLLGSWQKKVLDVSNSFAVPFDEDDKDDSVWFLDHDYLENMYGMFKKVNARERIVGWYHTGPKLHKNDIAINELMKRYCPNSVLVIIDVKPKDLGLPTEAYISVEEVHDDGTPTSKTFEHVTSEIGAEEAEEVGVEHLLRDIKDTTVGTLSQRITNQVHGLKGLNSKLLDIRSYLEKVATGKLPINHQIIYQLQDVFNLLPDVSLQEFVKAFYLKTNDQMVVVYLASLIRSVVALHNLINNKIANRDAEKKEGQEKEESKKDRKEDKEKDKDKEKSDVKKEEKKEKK
Summary of the method: as §1

UCHL1 = UCHL1 (UniProt P09936)
Summary of the method: as §1

UCHL3 = target: T4, UCHL3 (UniProt P15374)
T4 sequence (whole entry): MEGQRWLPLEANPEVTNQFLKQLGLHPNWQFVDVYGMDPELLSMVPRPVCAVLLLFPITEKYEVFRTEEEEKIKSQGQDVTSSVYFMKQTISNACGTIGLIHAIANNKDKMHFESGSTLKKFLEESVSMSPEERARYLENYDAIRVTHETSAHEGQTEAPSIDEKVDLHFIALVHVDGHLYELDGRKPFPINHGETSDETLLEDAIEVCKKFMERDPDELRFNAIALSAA
Summary of the method: as §1

UCHL5 = target: T5, UCHL5 (UniProt Q9Y5K5)
T5 sequence (whole entry): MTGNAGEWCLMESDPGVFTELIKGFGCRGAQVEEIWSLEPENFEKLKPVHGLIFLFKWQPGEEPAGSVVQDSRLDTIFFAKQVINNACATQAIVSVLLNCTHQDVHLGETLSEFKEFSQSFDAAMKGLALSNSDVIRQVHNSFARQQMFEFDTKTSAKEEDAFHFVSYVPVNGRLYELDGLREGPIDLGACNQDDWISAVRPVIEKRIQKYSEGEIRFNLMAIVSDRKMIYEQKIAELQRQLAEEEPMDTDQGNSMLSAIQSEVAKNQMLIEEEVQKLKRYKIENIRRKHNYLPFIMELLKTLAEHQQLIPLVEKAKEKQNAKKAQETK
Summary of the method: as §1

USP10 = USP10 (UniProt Q14694)
Summary of the method: as §1

USP15 = target: T6, USP15 (UniProt Q9Y4E8)
T6 sequence (whole entry): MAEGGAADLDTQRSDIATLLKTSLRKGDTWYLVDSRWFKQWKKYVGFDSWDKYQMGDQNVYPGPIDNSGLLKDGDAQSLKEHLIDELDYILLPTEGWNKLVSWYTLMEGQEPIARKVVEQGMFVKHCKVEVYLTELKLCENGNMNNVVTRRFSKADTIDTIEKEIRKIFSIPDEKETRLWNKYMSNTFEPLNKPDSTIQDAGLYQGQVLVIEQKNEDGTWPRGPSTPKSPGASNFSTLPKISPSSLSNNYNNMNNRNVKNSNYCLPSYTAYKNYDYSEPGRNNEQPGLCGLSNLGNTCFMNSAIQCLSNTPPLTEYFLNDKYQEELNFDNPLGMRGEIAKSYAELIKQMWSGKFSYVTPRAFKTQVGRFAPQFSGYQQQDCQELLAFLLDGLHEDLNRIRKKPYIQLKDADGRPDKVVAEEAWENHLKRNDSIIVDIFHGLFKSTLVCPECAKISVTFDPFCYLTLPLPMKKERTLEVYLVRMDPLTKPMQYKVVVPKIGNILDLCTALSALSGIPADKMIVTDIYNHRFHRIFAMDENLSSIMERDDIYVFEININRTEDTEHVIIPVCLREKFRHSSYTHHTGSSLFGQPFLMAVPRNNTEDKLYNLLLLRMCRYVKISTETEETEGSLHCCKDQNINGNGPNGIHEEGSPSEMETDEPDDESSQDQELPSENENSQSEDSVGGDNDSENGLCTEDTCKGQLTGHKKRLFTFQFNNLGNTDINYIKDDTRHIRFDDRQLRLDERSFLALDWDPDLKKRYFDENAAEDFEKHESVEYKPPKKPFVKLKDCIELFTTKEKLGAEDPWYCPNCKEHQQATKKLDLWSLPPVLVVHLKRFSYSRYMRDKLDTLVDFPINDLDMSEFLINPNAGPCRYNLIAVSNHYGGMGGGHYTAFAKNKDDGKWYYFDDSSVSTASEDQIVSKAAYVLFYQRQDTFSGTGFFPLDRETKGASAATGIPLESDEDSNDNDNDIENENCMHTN
Summary of the method: as §1

USP16 = USP16 (UniProt Q9Y5T5)
Summary of the method: as §1

Measured: log2 ratio of Biotin-Ahx-Ub-VS probe labelling

Sequence of USP16 (Q9Y5T5 whole entry, looked up): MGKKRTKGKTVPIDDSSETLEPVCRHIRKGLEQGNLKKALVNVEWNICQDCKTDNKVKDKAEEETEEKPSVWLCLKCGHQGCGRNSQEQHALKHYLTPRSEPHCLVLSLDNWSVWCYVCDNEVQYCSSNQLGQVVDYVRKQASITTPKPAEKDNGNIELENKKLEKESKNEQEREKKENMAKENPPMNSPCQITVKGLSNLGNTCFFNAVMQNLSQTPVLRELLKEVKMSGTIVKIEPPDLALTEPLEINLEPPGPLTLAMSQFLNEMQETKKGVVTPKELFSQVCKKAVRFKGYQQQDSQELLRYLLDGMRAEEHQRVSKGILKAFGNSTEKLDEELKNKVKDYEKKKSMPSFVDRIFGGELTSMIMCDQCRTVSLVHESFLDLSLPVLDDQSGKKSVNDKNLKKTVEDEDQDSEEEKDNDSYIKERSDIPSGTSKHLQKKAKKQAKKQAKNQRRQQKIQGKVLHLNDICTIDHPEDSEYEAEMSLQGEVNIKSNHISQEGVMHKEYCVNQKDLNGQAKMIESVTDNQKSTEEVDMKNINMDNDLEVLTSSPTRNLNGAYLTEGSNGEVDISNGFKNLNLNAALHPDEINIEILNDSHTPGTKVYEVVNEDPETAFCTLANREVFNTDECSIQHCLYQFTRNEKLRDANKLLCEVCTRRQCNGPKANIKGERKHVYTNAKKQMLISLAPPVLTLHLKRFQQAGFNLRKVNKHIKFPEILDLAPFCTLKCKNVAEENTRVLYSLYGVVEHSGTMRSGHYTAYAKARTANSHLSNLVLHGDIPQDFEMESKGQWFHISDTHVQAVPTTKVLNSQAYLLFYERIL
Sequence of USP10 (Q14694 whole entry): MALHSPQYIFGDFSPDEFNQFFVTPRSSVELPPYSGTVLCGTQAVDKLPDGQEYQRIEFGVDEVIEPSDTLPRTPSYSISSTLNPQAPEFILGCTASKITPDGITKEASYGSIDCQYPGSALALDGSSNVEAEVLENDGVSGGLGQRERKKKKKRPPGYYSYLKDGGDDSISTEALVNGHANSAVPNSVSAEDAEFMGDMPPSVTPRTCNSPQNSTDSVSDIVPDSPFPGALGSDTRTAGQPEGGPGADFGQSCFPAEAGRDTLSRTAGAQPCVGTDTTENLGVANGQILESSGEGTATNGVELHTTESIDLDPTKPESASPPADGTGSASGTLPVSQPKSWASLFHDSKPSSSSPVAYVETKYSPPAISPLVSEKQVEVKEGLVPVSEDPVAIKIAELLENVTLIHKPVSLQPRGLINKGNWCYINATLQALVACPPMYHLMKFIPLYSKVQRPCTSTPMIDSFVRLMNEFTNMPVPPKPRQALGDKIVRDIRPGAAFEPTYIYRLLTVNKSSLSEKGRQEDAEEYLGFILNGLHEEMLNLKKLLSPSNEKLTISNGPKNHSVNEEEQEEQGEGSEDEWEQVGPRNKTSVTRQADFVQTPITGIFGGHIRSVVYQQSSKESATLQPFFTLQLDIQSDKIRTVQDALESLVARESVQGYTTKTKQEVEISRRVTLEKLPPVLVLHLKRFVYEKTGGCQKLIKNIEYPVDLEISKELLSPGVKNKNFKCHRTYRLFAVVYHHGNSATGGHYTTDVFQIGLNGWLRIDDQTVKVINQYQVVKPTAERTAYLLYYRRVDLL
Sequence of UCHL1 (P09936 whole entry, looked up): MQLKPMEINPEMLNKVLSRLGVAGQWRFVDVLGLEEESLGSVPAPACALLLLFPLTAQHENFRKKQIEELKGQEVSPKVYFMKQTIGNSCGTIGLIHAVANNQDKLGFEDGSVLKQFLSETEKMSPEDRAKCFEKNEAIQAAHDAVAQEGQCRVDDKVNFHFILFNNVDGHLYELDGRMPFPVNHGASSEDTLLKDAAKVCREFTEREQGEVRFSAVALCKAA

Cc1cccc2nc(CCNC(=O)CCl)cn12.Cl
active: UCHL1 -2.08
inactive: OTUD6B -0.459 | OTUD7B -0.556 | PRPF8 -0.224 | PSMD7 -0.141 | UCHL3 -0.0466 | UCHL5 -0.344 | USP10 -0.121 | USP15 -0.369 | USP16 0.0184
